Results reported in PubChem BioAssay (NCATS).
Values without a mark were called inactive. Results filed as inconclusive are left out. For part of these data: Entries with a potency or affinity are not part of this list. The source made the active and inactive calls.

Legend:
[1] = Ebola virus entry assay, green fluorescence channel
[2] = Ebola virus entry assay, green channel fluorescence
[3] = Ebola virus entry assay, blue channel fluorescence
[4] = Ebola virus entry assay, green fluorescence channel; remark: listed apart in the source
[5] = Ebola virus entry assay, ratio channel readout
[6] = qHTS assay for cell viability of HEK293 cells (AID 743288; active = well fitted curve in the direction sought with a large enough effect; an effect the other way counts as inactive or inconclusive; note: % is set by controls: 0 for no effect and ±100 for the full control effect; nearly all actives have a fitted effect of over 50% in size); settings: ATP luminescence (CellTiter-Glo), 18 h, stronger effect = lower value
Method in brief: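 HEK293 parental, 2,000 cells/well; ≥5 h pre-incubation 37 C; pintool compound addition; 18 h, 37 C; CellTiter-Glo 30 min RT; luminescence read.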

[7] = qHTS assay for cell viability of the p53RE-bla HCT-116 cell line (AID 743292; active = well fitted curve in the direction sought with a large enough effect; an effect the other way counts as inactive or inconclusive; note: % is set by controls: 0 for no effect and ±100 for the full control effect; nearly all actives have a fitted effect of over 55% in size); settings: p53RE-bla HCT-116 viability, ATP luminescence, 16 h; series mostly up to 95 µM
Method in brief: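 Readout: CellTiter-Glo luminescence after 30 min RT. Treatment: compounds in DMSO, 16 h, 37 C. Cells: CellSensor p53RE-bla HCT-116, 4,000/well, preincubated 5 h.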

[8] = qHTS Assay for Identifying Gametocytocidal Compounds (AID 743244; active = well fitted curve in the direction sought with a large enough effect; an effect the other way counts as inactive or inconclusive;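 note: % is set by controls: 0 for no effect and ±100 for the full control effect; actives lower the fluorescent signal which means gametocytes are killed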); settings: P. falciparum 3D7 stage III-V gametocytes, alamarBlue, 72 h; max response: stronger effect = lower value
Method in brief: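 P. falciparum 3D7 stage III–V gametocytes (20,000 cells/well) were exposed to compounds for 72 h at 37 °C, 5% CO2. AlamarBlue was then added for 24 h; decreased resorufin fluorescence (Ex 525/Em 598 nm) indicated loss of viability.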
Throughout, for efficacy: 0% is about no effect.

## CC(=O)OCC(COC(C)=O)OC(C)=O
[1]
  efficacy: 12.7%
[2]
  outcome: inactive

## NC(=O)CS(=O)C(c1ccccc1)c1ccccc1 (configuration not stated)
[1]
  efficacy: -20.1%
[2]
  outcome: inactive

## COc1cc(C)c(Cc2cnc(N)nc2N)cc1OC
[1]
  efficacy: -5.94%
[2]
  outcome: inactive

## COc1ccc(-c2cc(=O)c3c(O)cc(O[C@@H]4O[C@H](CO[C@@H]5O[C@@H](C)[C@H](O)[C@@H](O)[C@H]5O)[C@@H](O)[C@H](O)[C@H]4O)cc3o2)cc1O
[1]
  efficacy: -6.57%
[2]
  outcome: inactive

## OCc1cccnc1
[1]
  efficacy: -9.44%
[2]
  outcome: inactive

## CC(=O)OCC(=O)[C@@]1(O)CC[C@H]2[C@@H]3CCC4=CC(=O)C=C[C@]4(C)[C@@]3(F)[C@@H](O)C[C@@]21C
[1]
  efficacy: 26.4%
[2]
  outcome: inactive

## CCCCCN(CCCOC)C(=O)C(CCC(=O)O)NC(=O)c1ccc(Cl)c(Cl)c1 (configuration not stated)
[1]
  efficacy: -27.8%
[2]
  outcome: inactive

## COP(=O)(OC)OC(c1ccc(Cl)cc1)P(=O)(OC)OC (configuration not stated)
[1]
  efficacy: -15.4%
[2]
  outcome: inactive

## CCCc1c2oc(C(=O)O)cc(=O)c2cc2c(=O)cc(C(=O)O)n(CC)c12
[1]
  efficacy: 16%
[2]
  outcome: inactive

## O=C(O)COc1nn(Cc2ccccc2)c2ccccc12
[1]
  efficacy: -8.45%
[2]
  outcome: inactive

## O=C(O)CCCC[P+](c1ccccc1)(c1ccccc1)c1ccccc1
[1]
  efficacy: 19.9%
[2]
  outcome: inactive

## Cc1cc2cc3c(C)cc(=O)oc3c(C)c2o1
[1]
  efficacy: -24.3%
[2]
  outcome: inactive

## CC(=O)OCC1=C(C(=O)O)N2C(=O)[C@@H](N)[C@H]2SC1
[1]
  efficacy: 11.9%
[2]
  outcome: inactive

## CC(C)NCC(O)c1ccc(NS(C)(=O)=O)cc1 (configuration not stated)
[3]
  outcome: inactive
[4]
  outcome: inactive
[5]
  outcome: inactive

## Oc1ccc(Cl)cc1
[6]
  max response: -5.89%
[7]
  Potency: inactive
[1]
  efficacy: -35.6%
[2]
  outcome: inactive

## O=C1c2ccccc2C(=O)C1C(=O)C(c1ccccc1)c1ccccc1
[8]
  max response: 4.31%
[6]
  max response: -28.7%
[7]
  Potency: inactive
[1]
  efficacy: -17.4%
[2]
  outcome: inactive

## Nc1cc(C(Cl)=C(Cl)Cl)c(S(N)(=O)=O)cc1S(N)(=O)=O
[1]
  efficacy: -15.2%
[2]
  outcome: inactive

## C[C@]12CCC(=O)C=C1CC[C@@H]1[C@@H]2[C@@H](O)C[C@@]2(C)[C@H]1CC[C@]2(O)C(=O)COC(=O)CCC(=O)O
[1]
  efficacy: -14%
[2]
  outcome: inactive
